# MCF10A rerep = induces DNA re-replication in MCF 10a normal breast cells | MCF 10A DNA re-replication, Hoechst nuclear intensity, 48 h | Potency, µM (titrated, usually from 46.1 µM), for the others: top-dose activity, positive = re-replication, most hits filed as activators | 350,000 compounds, 2.9% hits; further: % of control where 0% means no effect; nearly all actives have a fitted effect of over 50% in size
# KB-3-1 cytotox = kills parental KB-3-1 adenocarcinoma cells; KB-3-1 viability, CellTiter-Glo ATP luminescence, 72 h; Potency, µM (titrated, usually from 46.1 µM), usual class: cytotoxic; 400,000 compounds, 1.4% hits; further: on the % scale 0 is the no-effect control and ±100 the full control effect; nearly all actives have a fitted effect of over 60% in size
#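 72 h, 37 °C compound treatment of KB-3-1 parental cells; CellTiter-Glo added, 10 min, luminescence read. Data corrected against DMSO-only plates and normalized before curve fitting.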
# SW480 rereplic = DNA re-replication induction in SW480 cells; AID 624297; 340,000 compounds, 1.8% hits; SW480 DNA re-replication, Hoechst DNA content imaging, 48 h; Potency, µM (highest dose often 46.1 µM), for inactives: at the highest dose re-replication activation, actives largely listed as activators; further: % of control where 0% means no effect; nearly all actives have a fitted effect of over 55% in size
#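 SW480 cells exposed to compounds for 48 hr at 37 C, 5% CO2, then Hoechst-stained 40 min. Nuclear DNA content imaged by fluorescence scanning (405 nm excitation, 500-530 nm emission); re-replication scored as increased high-intensity nuclei.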
# RORg inh = ROR gamma (mouse) transcription inhibition. P51450. Potency, µM (top dose mostly 53.6 µM), for inactives: at the highest dose activity change, negative = inhibition, most hits filed as inhibitors. 310,000 compounds, 5.4% hits. Drosophila S2 Gal4-RORgamma UAS-luciferase reporter, 20 h; further: on the % scale 0 is the no-effect control and ±100 the full control effect; nearly all actives have a fitted effect of over 60% in size
# Target sequence (P51450 whole entry, looked up, the tested form may be a part): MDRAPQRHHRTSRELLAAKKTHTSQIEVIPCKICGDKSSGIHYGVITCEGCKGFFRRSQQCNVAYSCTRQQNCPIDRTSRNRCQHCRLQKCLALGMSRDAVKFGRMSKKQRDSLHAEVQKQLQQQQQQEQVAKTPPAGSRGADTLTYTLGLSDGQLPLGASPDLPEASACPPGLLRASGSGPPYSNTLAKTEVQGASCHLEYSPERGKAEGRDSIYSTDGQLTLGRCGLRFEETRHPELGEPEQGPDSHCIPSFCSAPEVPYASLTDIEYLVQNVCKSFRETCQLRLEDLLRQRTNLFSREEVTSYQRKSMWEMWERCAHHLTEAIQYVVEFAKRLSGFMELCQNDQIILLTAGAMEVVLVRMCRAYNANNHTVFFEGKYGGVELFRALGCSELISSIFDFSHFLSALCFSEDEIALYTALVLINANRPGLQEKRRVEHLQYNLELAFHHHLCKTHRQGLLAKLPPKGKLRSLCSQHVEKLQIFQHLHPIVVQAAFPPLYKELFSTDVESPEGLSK
#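 Compounds are pin-transferred onto Drosophila Schneider cells expressing a copper-inducible Gal4–ROR gamma transactivation domain fusion. After 1 hr, copper sulfate is added to 700 uM final; luciferase is read 20 hr later.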
# Gal4-VP16 FLuc = inhibits Gal4-VP16 luciferase reporter, ROR gamma counter-screen | Drosophila S2 Gal4-VP16 UAS-luciferase, luminescence, 20 h | Potency, µM (titrated, usually from 53.6 µM), without a hit: at the highest dose activity, negative = inhibition, most hits filed as inhibitors | 310,000 compounds, 3.5% hits | AID 2546;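 further: Gal4-VP16 expression switched on by copper sulfate through the metallothionein promoter; on the % scale 0 is the no-effect control and ±100 the full control effect; nearly all actives have a fitted effect of over 50% in size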
# KB-V1 MDR tox = KB-V1 MDR subline cytotoxicity; KB-V1 MDR cells viability, CellTiter-Glo, 72 h; Potency, µM (top dose mostly 46.1 µM), hits mostly cytotoxic; 400,000 compounds, 3.4% hits; AID 1347076; further: on the % scale 0 is the no-effect control and ±100 the full control effect; nearly all actives have a fitted effect of over 60% in size
#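 Luminescent ATP read-out (CellTiter-Glo, 10 min) measures survival of drug-selected KB-V1 MDR cells after 72 h, 37 degrees C compound exposure. Medium: phenol-red-free DMEM, 10% FBS. Values from fitted concentration-response curves.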
# Active calls of the source: *; i = inactive; ? = inconclusive; . = not tested or not shown; [ ] = dose if it differs, or a comment. Only some compounds are listed: those with a hit (about 10% of all), similar ones and a draw of the others. The call rests on the fitted dose curve; in most records, active means well fitted curve in the direction sought with a large enough effect; inconclusive means small, poorly fitted or top-dose-only effect, or another doubt; inactive means no such curve, though single readings can be large; an effect the other way counts as inactive or inconclusive. Potency means the concentration at half of the fitted maximal effect.
SMILES,MCF10A rerep,KB-3-1 cytotox,SW480 rereplic,RORg inh,Gal4-VP16 FLuc,KB-V1 MDR tox
CC(=O)Nc1ccc(SCC(=O)c2cc(C)n(-c3ccccc3)c2C)cc1,0%,i,-2%,2%,7%,?
CCCc1nc(SCC(=O)Nc2nc3c(s2)CCCC3)c2ccccc2n1,16µM*,i,8%,-12%,0%,i
CCOc1ccccc1CNC(=O)c1cc2occc2n1C,-1%,i,0%,20%,33%,i
COc1ccc(S(=O)(=O)NCCc2sc(C)nc2C)cc1,.,i,.,.,.,?
COc1cccc(-c2noc(C3CCCN(C(=O)CC(C)(C)C)C3)n2)c1 (centres undefined),0.46µM*,i,24%,10%,10%,i
CC1(C)CC(=O)C=C(c2n[nH]nc2C2CC2)C1,.,i,.,.,.,i
CCc1cc(Cn2nc(-c3ccccc3)cc2C(=O)NCc2cccc(C(F)(F)F)c2)on1,?,i,5%,.,.,i
O=C(CN1C(=O)NC2NC(=O)NC21)N/N=C/c1ccccc1O (centres undefined),6%,i,-4%,-41%,10%,i
Cc1ccc(C)c(NC(=O)Cn2c(=O)n(Cc3ccc4c(c3)OCO4)c(=O)c3ccccc32)c1,.,i,.,.,.,i
COc1ccc(C2OC(=O)CC2C(=O)NC2CCCC(C)C2C)cc1OC (centres undefined),8%,i,13%,17%,-10%,?
COc1ccc(C(=O)C[n+]2cc(-c3ccc(OC)cc3)n3c2CCCC3)cc1,7%,?,?,39%,-5%,?
COc1ccc(NCc2nn(CC(=O)c3ccc(Br)cc3)c3[n+]2CCCCC3)cc1,-1%,i,-2%,27%,12%,i
CC(=O)N1CCN(C(=S)NC(=O)C23CC4CC(CC(C4)C2)C3)CC1,-5%,i,12%,14µM*,-21%,i
CCC(C)Cn1c(COc2ccc(OC)cc2)nc2ccccc21 (centres undefined),.,i,.,.,.,i
Cc1nn(-c2ccccc2)c(C)c1-c1nnc(C(F)(F)F)o1,1%,i,-14%,0%,25%,i
CCCCn1nnnc1C(c1cc2ccccc2o1)N1CCN(c2c(C)cccc2C)CC1 (centres undefined),.,?,.,.,.,i
COc1ccc(Oc2ncc3nc(-c4ccc(OC)cc4)c(=O)n(C4CC4)c3n2)cc1,.,.,.,-34%,-7%,.
COc1cc(-c2nc(-c3ccc(NC(=O)c4ccc5c(c4)OCO5)cc3)no2)cc(OC)c1OC,9.2µM*,i,?,26%,?,i
COc1ccc(NC(=S)NCC2CCCO2)c(OC)c1 (centres undefined),1%,i,-1%,-39%,1%,i
BrC(=C\c1ccccc1)/C=N/n1cnnc1,16µM*,i,23%,7.1µM*,?,?
COc1ccccc1Nc1nc(N)nc(CSC(=S)N2CCC(C)CC2)n1,15%,i,-5%,0.13µM*,5µM*,?
COc1cccc(NC(CNS(=O)(=O)c2ccc(Cl)cc2)c2ccccc2)c1 (centres undefined),.,18µM*,.,.,.,i
Cc1cccc(OCCN2C(=O)C(=O)c3cc(C)ccc32)c1,18µM*,?,?,19%,-9%,?
Cc1ccc(CNc2ccc3c(c2)ncn3C)cc1,1%,i,-4%,8%,6%,i

# Assay outcomes from PubChem.
